Assay outcomes as filed in PubChem BioAssay.
WRN helicase inh – WRN helicase (human) inhibition | Q14191 | WRN helicase unwinding, fluorescent forked duplex, kinetic | Potency, µM (highest dose often 114 µM), hits mostly inhibitors | 360,000 compounds, 0.46% hits | AID 651768; also: nearly all actives have a fitted effect of over 55% in size
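Fluorescence dequenching readout, ex 525 nm/em 598 nm, kinetic mode: forked duplex DNA (100 nM final) with adjacent fluorophore and quencher unwound by WRN (20 nM final) with 2 mM ATP. Compound preincubation 15 min, room temperature.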
POLK inh – inhibitors of human DNA polymerase kappa | Q9UBT6 | purified Pol kappa, fluorescent DNA synthesis assay, 10 min | Potency, µM (doses to about 107 µM), most hits filed as inhibitors | 400,000 compounds, 0.53% hits | AID 588579
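Inhibition of 10 nM Pol kappa is measured by a fluorescent read-out at 0 and 10 min following addition of 50 nM substrate (final), with a 15-min room-temperature compound preincubation.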
Pol beta inh – inhibitors of human DNA polymerase beta | P06746 | Pol beta primer extension/strand displacement, fluorescence kinetic | Potency, µM (top dose mostly 114 µM), most hits filed as inhibitors | 340,000 compounds, 1.3% hits | AID 485314
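Reaction started by 50 nM substrate onto compound-treated Pol beta (10 nM, 15 min preincubation, room temperature); plates read at 0 min and 10 min. Normalized concentration-effect data fitted by four-parameter Hill equation.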
Pol iota inh – DNA polymerase iota (human) inhibition. Q9UNA4. Pol iota fluorescent replication assay, 10 min. Potency, µM (titrated, usually from 115 µM), hits mostly inhibitors. 390,000 compounds, 1% hits. AID 588590
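Fluorescent replication assay read twice, at 0 min and 10 min after adding 50 nM (final) substrate. Enzyme (10 nM) and compounds were first incubated 15 min at room temperature; enzyme-free buffer wells were negative controls.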
POLH inh – DNA polymerase eta (human) inhibition. Q9Y253. recombinant Pol eta, fluorescent DNA replication assay. Potency, µM (series often up to 114 µM), usual class: inhibitors. 390,000 compounds, 1.2% hits. AID 588591
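Fluorescent replication assay: 50 nM final substrate added after a 15 min room-temperature compound preincubation with 10 nM enzyme. Signal taken at 0 min and again at 10 min.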
FEN1 inh – blocks human flap endonuclease 1. P39748. Recombinant FEN1 flap cleavage, fluorescence, 15 min. Potency, µM (doses to about 114 µM), most hits filed as inhibitors. 390,000 compounds, 0.35% hits; also: nearly all actives have a fitted effect of over 65% in size
Target sequence (P39748 whole entry, looked up): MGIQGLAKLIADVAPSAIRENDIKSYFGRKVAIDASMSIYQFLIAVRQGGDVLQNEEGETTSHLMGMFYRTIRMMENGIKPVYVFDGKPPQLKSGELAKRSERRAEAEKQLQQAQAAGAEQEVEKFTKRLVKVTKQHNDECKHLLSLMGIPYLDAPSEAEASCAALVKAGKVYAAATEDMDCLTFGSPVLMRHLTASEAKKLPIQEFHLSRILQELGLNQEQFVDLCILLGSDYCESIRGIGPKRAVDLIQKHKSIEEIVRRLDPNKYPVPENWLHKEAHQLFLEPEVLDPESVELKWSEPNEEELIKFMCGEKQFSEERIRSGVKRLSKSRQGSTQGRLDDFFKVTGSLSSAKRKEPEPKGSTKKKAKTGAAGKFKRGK
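Nuclease activity of 10 nM FEN1 was measured after 15 min of room-temperature exposure to titrated compounds, by adding 50 nM flap substrate and reading plates at 0 and 15 min.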
Of the large screens only hits and unclear results are named; the others gave an inactive call. Compounds with a hit are over-represented: about 2.4% of the library has one in this group of screens. Calls follow the shape of the dose curve; as a rule, active = well fitted curve in the direction sought with a large enough effect; inconclusive = small, poorly fitted or top-dose-only effect, or another doubt; inactive = no such curve, though single readings can be large; an effect the other way counts as inactive or inconclusive.

CC1=CC(=O)c2c(O)ccc(O)c2C1=O	Pol beta inh 1.8µM (no result: WRN helicase inh, POLK inh, Pol iota inh, POLH inh, FEN1 inh)
O=C(N/N=C/c1ccc(O)c(O)c1O)/C(=C/c1ccc([N+](=O)[O-])cc1)NC(=O)c1ccccc1	WRN helicase inh 40µM, Pol iota inh inconclusive, FEN1 inh inconclusive
Cc1c(C)c2cc(Cl)c(O)c(CN(C)C)c2oc1=O	none
Cc1ccc(NC(=O)CSc2nnc3ccc4ccccc4n23)cc1	none (no result: WRN helicase inh)
CS(=O)(=O)Nc1ccc(OCc2ccccc2)cc1	none
Cc1ccc2nc(N/N=C\c3ccc([N+](=O)[O-])o3)nc(-c3ccccc3)c2c1	Pol beta inh 28µM, Pol iota inh inconclusive, POLH inh inconclusive
O=[N+]([O-])c1ccc(O)c(Nc2ncnc3ccccc23)c1	Pol beta inh 28µM, POLH inh inconclusive
COCCN(CCOC)Cc1c(O)ccc2c1O/C(=C\c1ccco1)C2=O	POLK inh inconclusive, Pol beta inh 10µM, Pol iota inh inconclusive, POLH inh inconclusive
CC1C/C(=C\c2cccnc2)C(=O)/C(=C/c2cccnc2)C1 (centres undefined)	Pol iota inh 16µM, POLH inh 20µM
CC1CCN(CC(=O)Nc2ccc(S(=O)(=O)N3CCC(C)CC3)cc2)CC1	WRN helicase inh inconclusive
Nc1ccc2cc3ccc(N)cc3nc2c1	POLK inh 9.5µM (no result: WRN helicase inh, Pol beta inh, Pol iota inh, POLH inh, FEN1 inh)
COC(=O)CSc1nc(N)c(C#N)c(-c2ccco2)c1C#N	POLH inh inconclusive
O=C(O)CSc1nc2ccccc2[nH]1	none
Cc1noc(C)c1C(=O)N1CCC[C@@]2(CCN(c3ccccc3)C2)C1	none (no result: WRN helicase inh, Pol beta inh, Pol iota inh, POLH inh, FEN1 inh)
CCc1nc2ccc(C(=O)N3CCN(c4ccccc4)CC3)cc2nc1CC	none
Cc1ccc(C(=O)n2nc(-c3ccco3)nc2N)cc1	none
Cc1cccc(CCNC(=O)c2cc3c(s2)-c2c(C)cccc2OC3)c1	Pol beta inh inconclusive (no result: WRN helicase inh)
CNc1ccc(Br)cc(C(=O)/C=C/c2ccc(OC)cc2OC)c1=O	WRN helicase inh inconclusive, POLK inh inconclusive, Pol beta inh inconclusive, Pol iota inh 11µM, POLH inh 45µM, FEN1 inh inconclusive
COCCN(CCOC)S(=O)(=O)c1ccc(C(=O)Nc2nnc(CSC)o2)cc1	Pol iota inh inconclusive
COc1ccc(OC)c(-c2csc(NC(=O)COC(=O)c3ccc(NC(=O)CC#N)cc3)n2)c1	WRN helicase inh inconclusive, POLK inh 50.1µM, Pol iota inh 28.2µM, POLH inh 20µM, FEN1 inh 79.4µM (no result: Pol beta inh)
On1c(-c2ccco2)nc2c1CCc1nonc1-2	POLK inh inconclusive
COc1ccc(/C=N/NC(=O)c2nn(-c3ccccc3)c(=O)c3c(N)scc23)cc1	POLK inh 35µM, Pol beta inh inconclusive, Pol iota inh 13µM
Oc1cccc(O)c1	none (no result: WRN helicase inh, Pol beta inh, Pol iota inh, POLH inh, FEN1 inh)
COc1ccc(C(=O)n2nc(-c3ccco3)nc2N)cc1	Pol beta inh 25µM
CC1=CC(=O)CC2C1(C)CCC(C)C2(C)CCC(C)CC(=O)O (centres undefined)	Pol beta inh 45µM, Pol iota inh 89µM, POLH inh 79µM
COc1ccc(C(=O)CSc2nnc(-c3ccco3)n2C)cc1	none
CCN(CC)c1ccc(/C=C2/SC(=O)N(C(C)C)C2=O)o1	none
c1ccc(-c2cc(-c3nn4c(-c5ccco5)nnc4s3)c3ccccc3n2)cc1	POLK inh inconclusive, Pol iota inh inconclusive, POLH inh inconclusive
CN(C)/C=C/C(=O)c1ccc2noc(-c3ccccc3)c2c1	Pol beta inh inconclusive, Pol iota inh 79µM, POLH inh inconclusive
O=c1c2ccccc2nc(/C=C/c2ccc([N+](=O)[O-])o2)n1CCCO	Pol beta inh inconclusive, POLH inh 15.8µM
COc1ccc(-c2c(C)c3ccc(O)cc3oc2=O)cc1OC	none
Cc1ccc(-c2ccccc2NC(=O)C2C3C=CC(C3)C2C(=O)O)o1 (centres undefined)	none
COc1ccc(S(=O)(=O)N(C)C[C@@H]2OCc3cnnn3CCCC(=O)N([C@@H](C)CO)C[C@H]2C)cc1	none (no result: POLK inh, Pol beta inh, Pol iota inh, FEN1 inh)
COc1ccc(N2CCN(CC(O)COC(C)(C)C)CC2)cc1 (centres undefined)	none
O=C(CSc1nnc(-c2ccccc2)c(-c2ccccc2)n1)NCc1ccco1	none
COc1ccc(C(=O)CC(c2ccccc2)C2C(=O)CCCC2=O)cc1 (centres undefined)	Pol iota inh inconclusive, POLH inh 79µM
CCOC(=O)c1ccc(NC(=O)N2CCCCCC2)cc1	none
O=C(NCCO)c1ccc2c3n(nc2c1)-c1ccc(Cl)cc1CO3	none
Cc1ccc(C)n1-c1ccc(C(=O)O)cc1	Pol beta inh 3.2µM (no result: WRN helicase inh, POLK inh, Pol iota inh, POLH inh, FEN1 inh)
COc1ccc(CCNC(=O)CSc2nc3[nH]ncc3c(=O)n2-c2ccc(Br)cc2)cc1OC	none
COc1cccc(=O)c2c(C)n(-c3ccc(C(=O)O)cc3)c(C)c12	WRN helicase inh inconclusive, POLK inh 50µM, Pol beta inh 16µM, Pol iota inh 16µM, POLH inh 13µM
O=c1c2ccccc2cnn1Cc1nnc(-c2cccs2)o1	Pol beta inh 44.7µM, Pol iota inh inconclusive
CCCCn1c(N)c(N(CC(C)C)C(=O)c2ccc(OCC3CCCO3)cc2)c(=O)[nH]c1=O (centres undefined)	none (no result: Pol beta inh)
Cc1ccc(-n2c(SCC(=O)NCc3ccco3)nc3nc4c(cc3c2=O)COC(C)(C)C4)cc1	Pol beta inh 79µM, Pol iota inh inconclusive, POLH inh inconclusive
CC[n+]1c(/C=C/N(C)c2ccccc2)oc2ccc(Cl)cc21	none
O=C(C(=O)N1CCc2ccccc2C1)c1cn(CC(=O)N2CCOCC2)c2ccccc12	none
O=C1N=c2ccc(Br)cc2=C1c1sc(=S)n(NS(=O)(=O)c2ccccc2)c1O	FEN1 inh 79.4µM
Cc1ccc(C)c(NC(=O)CN2C(=O)CCc3ccccc32)c1	POLK inh inconclusive, Pol beta inh 22µM, Pol iota inh 79µM (no result: WRN helicase inh)
CCOc1cccc(C=NNc2ccc(S(=O)(=O)Nc3ccccc3C(=O)O)cc2[N+](=O)[O-])c1O	none (no result: Pol beta inh)
CCc1cc(=O)oc2cc(C)c(CN3CCCC(C)C3)c(O)c12 (centres undefined)	WRN helicase inh 35.5µM, POLK inh 10µM, Pol beta inh 3.16µM, Pol iota inh 3.55µM, POLH inh 35.5µM, FEN1 inh 50.1µM
NNc1nc2c(-c3ccc(F)cc3)nnn2c2ccccc12	Pol beta inh inconclusive, FEN1 inh 28µM
CC(=O)Nc1ccc2c(c1)OCCO2	none
CC(=O)Nc1cc2c3c(c1)CCN3C(=O)CC2	none
O=C1/C(=C/c2ccco2)Oc2c1ccc(O)c2CN1CCCCC1	WRN helicase inh inconclusive, POLK inh 79.4µM, Pol beta inh 20µM, Pol iota inh inconclusive, POLH inh 22.4µM
O=C(/C=C/c1ccc(Br)o1)Nc1nccs1	POLK inh inconclusive, Pol beta inh inconclusive, Pol iota inh 20µM, POLH inh inconclusive
CCOc1ccc(N2CSC3=C(C#N)C(c4ccco4)CC(=O)N3C2)cc1 (centres undefined)	Pol beta inh 25µM
